This note sets out measurements from PubChem BioAssay AID2234 (The Scripps Research Institute Molecular Screening Center, 2010).

The structures appear in SMILES notation. The whole screen tested about 320,000 compounds, of which about 480 (0.15%) were called active. This is one part of a sample in which actives are shown more often than they occur. Cut-off read from the data, not from the text of the source: active = inhibition above about 33%; inactive = the rest.

The target of this assay is Lytic switch protein BZLF1 (Epstein-Barr virus (strain B95-8)) (UniProt P03206). In words: Zta-DNA interaction blockers, Epstein-Barr virus – biochemical, fluorescence polarization, single concentration, counter-screen for EBNA-1 inhibitor project, primary screen (AID 2234). The conditions noted are these: ZTA-DNA binding, at 11 µM, hits give high values. A general note: In fluorescence polarisation assays a small probe gives low polarisation when free and higher when bound to something large.
Sequence of Lytic switch protein BZLF1 (Epstein-Barr virus (strain B95-8)) (P03206 whole entry, looked up): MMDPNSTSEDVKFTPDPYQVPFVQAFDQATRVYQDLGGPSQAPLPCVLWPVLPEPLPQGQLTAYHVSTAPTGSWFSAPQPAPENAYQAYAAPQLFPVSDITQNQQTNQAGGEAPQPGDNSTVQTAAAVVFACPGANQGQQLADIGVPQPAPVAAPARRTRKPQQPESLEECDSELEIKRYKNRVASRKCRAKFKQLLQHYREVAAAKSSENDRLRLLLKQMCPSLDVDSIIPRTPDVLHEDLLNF
For the compound `O=C(Nc1ccc2oc(-c3ccccc3F)nc2c1)c1ccco1`, the inhibition was 15.1% (inactive).

Regarding `Cc1ccc(C(=O)NCC(c2cccs2)N(C)C)cc1S(=O)(=O)N1CCOCC1` (stereo unspecified), the inhibition was -3.98% (inactive).

As to `CC(C)C(=O)N1CCC2(CC1)Oc1ccc(F)cc1C(=O)C21CC(c2ccccc2)=NO1` (stereo unspecified), the inhibition was 7.48% (inactive).

In the case of `CCSc1sc(CC)cc1C=O`, the inhibition was 3.38% (inactive).

As for `Cn1cnc2c1c(=O)n(Cc1ccccc1C#N)c(=O)n2C`, the inhibition was 95.5% (active).

Turning to `COc1ccc(S(=O)(=O)/N=C2\C=C(NS(=O)(=O)c3ccccc3)C(=O)c3ccccc32)cc1`, the inhibition is 7.31% (inactive).

With `Cc1cc(NC(=O)CS(=O)(=O)c2cn(C)c3ccccc23)no1`, the inhibition is 3.47% (inactive).

Regarding `CCOC(=O)CC(NC(=O)C1c2ccccc2Oc2ccccc21)c1ccc(C)cc1` (stereo unspecified), the inhibition is 2.93% (inactive).

In the case of `CC(C)C(=O)Nc1nnc(SCC(=O)N2C(C)CCCC2C)s1` (stereo unspecified), the inhibition was -5.72% (inactive).

As to `CN1C(=O)/C(=C/c2ccco2)SC1=Nc1cccc(C(=O)O)c1`, the inhibition is 34% (active).

For `CCn1c(O)c2ccc(C(=O)N=NC(=O)c3cccnc3)cc2c1O`, the inhibition is -7.57% (inactive).

On to `Cc1ccc(C(=O)c2coc3ccc(O)c(CN(C)C)c23)cc1`, for which the inhibition was -9.15% (inactive).

Regarding `Cc1ccc(-c2csc(NC(=O)C3=COCCO3)n2)cc1C`, the inhibition is -12.1% (inactive).

`CCC1Oc2ccccc2N(CC(=O)NCCCN2CCN(CC)CC2)C1=O` (stereo unspecified): the inhibition was -3.45% (inactive).

For `Cc1ccc(-c2nc3ccccc3[nH]2)cc1N`, the inhibition is -1% (inactive).

On to `COc1ccc(C2=NN(C(=O)c3ccccc3C(=O)O)C(c3ccccc3O)C2)cc1` (stereo unspecified), for which the inhibition is -14.4% (inactive).

Take `Cc1cc(/C=C2\SC(=Nc3ccc(N4CCOCC4)cc3)N(C)C2=O)c(C)n1-c1cccnc1`: the inhibition is -10.5% (inactive).

With `CCN1C(=O)C(=O)N(CC(=O)Nc2cc(C)ccc2C)C1=O`, the inhibition was 9.39% (inactive).

On to `C#CCOCCOCCOCCNc1nc(N2CCN(C(=O)CCCCCCCCCCNC(=O)[C@H](CCCCN)n3cc(C)nn3)CC2)nc(N2CCN(C(=O)CCCCCCCCCCNC(=O)[C@H](CO)n3cc(CCCSC)nn3)CC2)n1`, for which the inhibition is 12.7% (inactive).

For the compound `N[C@@H](Cc1ccccc1)C(=O)N1CCOCC1`, the inhibition was 0.06% (inactive).

For `CC(=O)Nc1ccc(NC(=O)C2CCCN2S(=O)(=O)c2cccc(C(F)(F)F)c2)cc1` (stereo unspecified), the inhibition is 17.1% (inactive).

Turning to `CC(NC(=S)NNS(=O)(=O)c1ccc(C(C)(C)C)cc1)c1ccccc1` (stereo unspecified), the inhibition is -5.57% (inactive).

Consider `COC(=O)C1CCN(C(=O)c2cc(=O)[nH]c3ccccc23)CC1`, for which the inhibition is -3.43% (inactive).

As for `CCOC(=O)CN(C(=O)COc1nc(C)cc(C)c1C#N)c1ccc(Cl)cc1`, the inhibition was 3.1% (inactive).

In the case of `CCC(=O)Nc1ccc(Nc2nc(Cl)nc(Nc3ccc(NC(=O)CC)cc3)n2)cc1`, the inhibition is 33.6% (active).

With `Cc1c(C(=O)c2cccc([N+](=O)[O-])c2)c2ccccn2c1CCC#N`, the inhibition is -12.6% (inactive).

`COc1ccccc1-n1ccnc(SCC(=O)NC2CCCCC2)c1=O`: the inhibition was -6.9% (inactive).

For `CC(C)c1ccc(-c2nn[nH]n2)cc1`, the inhibition was -11.4% (inactive).

Consider `O=C(CNS(=O)(=O)c1ccc2ccccc2c1)Nc1ccc(F)c(F)c1F`, for which the inhibition is 15.3% (inactive).

Turning to `COc1ccc(C(=O)NC2CC2)cc1OC1CCN(C/C=C/c2ccccc2)CC1`, the inhibition is -17.4% (inactive).

On to `NC(=O)C1CCN(C(=O)c2ccc3c(=O)n(Cc4cccc(Br)c4)c(=S)[nH]c3c2)CC1`, for which the inhibition was -10.6% (inactive).

Consider `O=C(N/N=C/c1cccc2cccnc12)[C@H]1C[C@@H]1c1ccccc1`, for which the inhibition was -1.05% (inactive).

For `COc1cc(C(=O)NNC(=O)CN2C(=O)NC3(CCCC3)C2=O)cc(OC)c1OC`, the inhibition was 7.35% (inactive).

On to `Cc1cc(/C=C2\SC(=O)N(C)C2=O)c(C)n1-c1cccc(C(=O)O)c1`, for which the inhibition was -5.96% (inactive).

For the compound `Cc1ccc2c(c1)N(CC(=O)N1CCOCC1)C(=O)CO2`, the inhibition was -24.9% (inactive).

With `Cn1nc(C(F)(F)F)cc1-c1ccc(/C=C(\C#N)C(=O)c2cccc(C(F)(F)F)c2)s1`, the inhibition is 9.6% (inactive).

Turning to `O=C(CC(NCCN1CCOCC1)C(=O)O)Nc1cccc(Cl)c1` (stereo unspecified), the inhibition was 5.11% (inactive).

Regarding `Cc1cc(/C=N/NC(N)=O)c(C)n1C1CCCCC1`, the inhibition is 15.4% (inactive).

In the case of `Cc1cccc(N2C(=O)N3[C@H](c4ccc(F)cc4)[C@@H]4C(=O)N(C5CCCCC5)C(=O)[C@@H]4[C@]3(Cc3ccccc3)C2=O)c1`, the inhibition is -2.81% (inactive).

For `CC1=CC2=NC(=O)CC(C)(C(=O)N(CC(=O)NC(C)(C)C)Cc3ccccc3)N2C=C1` (stereo unspecified), the inhibition is -6.91% (inactive).

Regarding `CC1(c2nnc(-c3ccncc3)o2)CC(c2cccnc2)=NO1` (stereo unspecified), the inhibition was -4.98% (inactive).

Turning to `COC(=O)c1ccc(CN2CCN(CCCc3ccccc3)C(CCO)C2)cc1` (stereo unspecified), the inhibition is -17.9% (inactive).

In the case of `Cc1cc(C(=O)Nc2ccc(C)c(S(=O)(=O)N3CCOCC3)c2)c2ccccc2n1`, the inhibition is -3.91% (inactive).

With `O=C(COc1cccc(F)c1)Oc1ccc(C(=O)c2ccccc2)cc1`, the inhibition is 12.6% (inactive).

On to `Cc1ccc(OCC(=O)Nc2ccccc2C(=O)NC2CC2)cc1C`, for which the inhibition was 1.2% (inactive).

Take `O=C(Cn1c(-c2ccc(Cl)cc2)noc1=O)N1CCN(c2ccccc2F)CC1`: the inhibition was -6.32% (inactive).

With `CCC(C)OC(=O)C(C)Oc1ccc(-c2ccccc2)cc1` (stereo unspecified), the inhibition was -16.6% (inactive).

Consider `CCN(CC)c1ccc(C(=O)Nn2c(C)nc3ccccc3c2=O)cc1`, for which the inhibition is -9.3% (inactive).

As for `CN(C)Cc1ccccc1C1(O)c2ccccc2CSc2ccccc21` (stereo unspecified), the inhibition was -3.19% (inactive).

With `O=C(CCCC(=O)N(CC(=O)NC1CCCC1)Cc1ccccc1Cl)Nc1ccccn1`, the inhibition was 2.7% (inactive).

For `COc1ccccc1C(=O)Nc1ccc(OCC(=O)N2CCCCC2)cc1`, the inhibition is -10.8% (inactive).

With `Cc1ccc2c(C)c(C(=O)N3CCN(c4ccncc4)CC3)oc2c1C`, the inhibition was 1.76% (inactive).

As to `CC(C)N(C(=O)Cn1cc(S(=O)(=O)CC(=O)N2CCOCC2)c2ccccc21)C(C)C`, the inhibition was -2.48% (inactive).

As to `N#C/C=C1\Sc2ccccc2C(=O)N1CC(=O)N1CCN(S(=O)(=O)c2ccccc2)CC1`, the inhibition was -8.28% (inactive).

Consider `O=C(O)C1CCCN1C1=NS(=O)(=O)c2ccccc21` (stereo unspecified), for which the inhibition was 9.03% (inactive).

On to `O=C(NC(=S)Nc1cccc(-c2ccc(CO)o2)c1)c1cccs1`, for which the inhibition is -14.3% (inactive).

On to `COc1ccc(C(C(=O)NCC2CCCO2)N(C(=O)Cn2nnc3ccccc32)c2ccc(NC(C)=O)cc2)cc1OC` (stereo unspecified), for which the inhibition is -7.72% (inactive).

With `CCc1cc(=O)oc2c(C)c(OCC(=O)N3CC[C@@]4(O)CCCC[C@H]4C3)ccc12`, the inhibition was -6.49% (inactive).

Take `O=C(Nc1cccc(-c2nc3ccccc3[nH]2)c1)c1ccc(C(=O)Nc2cccc(-c3nc4ccccc4[nH]3)c2)cc1`: the inhibition is 84% (active).

For the compound `COc1ccccc1CNS(=O)(=O)c1c(C)[nH]c(C)c1C(=O)N1CCCCC1`, the inhibition was -3.2% (inactive).

Turning to `O=C(COC(=O)c1ccc(S(=O)(=O)Nc2ccccc2)cc1)NCC1CCCO1` (stereo unspecified), the inhibition was 1.03% (inactive).

For `CCOC(=O)CN(C(=O)CN1CCOCC1)c1ccc(Br)cc1`, the inhibition is 13% (inactive).

Turning to `O=C(CCn1c(=S)[nH]c2cc3c(cc2c1=O)OCO3)NCc1ccc(Cl)cc1`, the inhibition is 2.43% (inactive).

Turning to `COc1cccc(NC(=O)CN2CCN(CC(=O)Nc3ccccc3Cl)CC2)c1`, the inhibition is 4.73% (inactive).

Turning to `Cc1ccc(C2NC(=S)NC3=C2N2CCC3CC2)cc1` (stereo unspecified), the inhibition is -11.6% (inactive).

Consider `CC(C(=O)N(C)CC(=O)Nc1ccccc1C(F)(F)F)N1C(=O)c2ccccc2C1=O` (stereo unspecified), for which the inhibition was -0.42% (inactive).

For the compound `COc1ccc(C(=O)NCCn2nc(C)cc2C)cc1OC1CCN(C(C)=O)CC1`, the inhibition was -1.11% (inactive).

Regarding `O=S(=O)(Nc1ccc2nc(-c3ccco3)[nH]c2c1)c1ccccc1`, the inhibition was -14.9% (inactive).

As to `COC(=O)C1CCCCN1C(=O)c1ccc(OC2CCN(C(C)=O)CC2)c(OC)c1` (stereo unspecified), the inhibition was 5.86% (inactive).

Turning to `CN(C)Cc1c(O)ccc2occ(C(O)c3ccccc3)c12` (stereo unspecified), the inhibition was -10.8% (inactive).

For the compound `CC(=O)c1sc2nc(SCC(=O)N3CCCCC3)[nH]c(=O)c2c1C`, the inhibition was -1.4% (inactive).

Turning to `COc1ccc(OC)c(NC(=O)CSc2nc(N)c(-c3ccccc3)c(=O)[nH]2)c1`, the inhibition was -8.96% (inactive).

`O=C(/C=C/c1cc2c(cc1Br)OCO2)NCc1ccc(Cl)cc1`: the inhibition was -6.35% (inactive).

In the case of `CCC1=C(OC(=O)N(CC)CC)N2C(=O)OC(=NCC3CC3)[C@]2(C)[C@H]2C1=CC[C@H]1C(=O)N(CC(=O)OC)C(=O)[C@H]12`, the inhibition was 14% (inactive).

For the compound `CCOc1ccc(S(=O)(=O)Nc2ccncc2)c(C)c1C`, the inhibition was -10.3% (inactive).

Take `CC(C)CNC(=O)C(=O)Nc1ccc(N(C)C)cc1`: the inhibition is -14.2% (inactive).

On to `CN(C(=O)CN1C(=O)CCSc2ccc(S(=O)(=O)N3CCCC3)cc21)c1ccccc1`, for which the inhibition is 4.65% (inactive).

As to `O=C(c1cc(S(=O)(=O)N2CCOCC2)ccc1Cl)N1CCOCC1`, the inhibition was 17.7% (inactive).

In the case of `COC(=O)c1cc(N2CCNCC2)nc2ccccc12`, the inhibition is 5.41% (inactive).

Take `O=C(Nc1ccccc1)c1cc2ccccc2[nH]1`: the inhibition was -12.6% (inactive).

As to `Cc1ccc(C)c(OCC(=O)NNC(=O)C2CCC2)c1`, the inhibition is 1.86% (inactive).

In the case of `C#CCOCCOCCOCCNc1nc(N2CCN(C(=O)CCCCCCCCCCNC(=O)[C@H]([C@@H](C)CC)n3cc(CCCCN=C(N)N)nn3)CC2)nc(N2CCN(C(=O)CCCCCCCCCCNC(=O)[C@H](CO)n3cc(CCCSC)nn3)CC2)n1`, the inhibition was 134% (active).

As to `COc1ccc(N2CCN(CCNC(=O)CCN3C(=O)COc4ccccc43)CC2)cc1`, the inhibition was 3.46% (inactive).

For `CC(=O)NNC1=Nc2ccccc2N(C)C(C)C1` (stereo unspecified), the inhibition is -9.35% (inactive).

Turning to `O=C(NC1CC1)C1=C[C@H](c2coc3ccccc3c2=O)C[C@H](OCCCCO)O1`, the inhibition was -2.42% (inactive).

Take `CC(=O)Nc1ccc(S(=O)(=O)Oc2ccc(Br)cc2C(=S)N2CCOCC2)cc1`: the inhibition was -23.8% (inactive).

A word on the inhibition: it is the change of the read-out against control, counted positive when it falls.
